Results filed as inconclusive are left out. Calls of active or inactive are those of the source.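 The calls were made as follows, unless noted: active = viability loss from added drug above about 55%, and viability with drug at most 40%, in both replicates (limit read from the data, passing the limit was not always enough); inconclusive = both conditions met in only one replicate; inactive = neither replicate meets both conditions.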
Experiments:
[1] = SK-BR-3 cell growth inhibitors, pilot screen, 24 h, human (AID 572;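 active = viability at or below 10% of carrier control in both of two separate runs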;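 also: compound exposure lasted between 18 and 24 h rather than exactly 24 h; 100% = carrier-treated control wells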); conditions: SK-BR-3 viability, CellTiter-Glo luminescence, at 10 µM, stronger effect = lower value
[2] = growth inhibitors of H69AR lung tumor, primary screen, human, duplicate replicates (AID 580;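 active = viability at or under a set limit in both replicates, limit being median viability minus 3 SD, cut at about 48% in these data, passing the limit was not always enough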;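 also: 100% = mean luminescence of untreated wells and 0% = no signal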); conditions: H69AR lung tumor cells viability, ATP luminescence, 72 h; at 10 µM; stronger effect = lower value
[3] = reversal of MRP1-mediated doxorubicin resistance, pilot screen, H69AR cells, doxorubicin co-treatment (AID 601); conditions: CellTiter-Glo, 72 h, at 10 µM; for differential viability (reversal): stronger effect = higher value
[4] = 384-well plate pilot, post-Golgi transport modulator project, inhibition of yeast transport mutant growth (AID 636; in the data active = inhibition above about 31%); conditions: absorbance 615 nm, about 18 h, stronger effect = higher value
[5] = growth suppression of yeast trafficking mutant, preliminary HTS, modulators of trafficking downstream of Golgi apparatus project, 1536-format plate, OD 615 nm (AID 637; in the data active = inhibition above about 30%); conditions: yeast transport mutant growth, absorbance 615 nm, 18 h; stronger effect = higher value
[6] = OD615 S. cerevisiae growth inhibition, permissive medium, pilot counter-assay, permissive growth control for S. cerevisiae lifespan shortening project (AID 705;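 active = growth inhibition above 25% in both replicates, a cutoff set 3 SD above the mean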); conditions: OD615, 24 h, at 10 µM, stronger effect = higher value
[7] = Restrictive medium S. cerevisiae growth inhibition, OD615, pilot screen of yeast lifespan reduction project, restrictive growth control (AID 706;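 active = growth inhibition above a set limit, 3 SD over mean compound inhibition, in both replicates, cut at about 43% in these data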;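 also: modified DeaD lifespan yeast strain shifted to restrictive glucose medium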); conditions: OD615, 48 h, at 10 µM, stronger effect = higher value
[8] = viability gain of MRP-1-high H69AR cells under doxorubicin, pilot screen, MRP-1 activator project, CellTiter-Glo, duplicate (AID 807;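 active = viability increase at or above a cutoff of the median across tested compounds plus 3 SD, cut at about 8.5% in these data, passing the limit was not always enough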;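 also: compound pretreatment 18-22 h then 72 h combined with doxorubicin; 0% = doxorubicin alone and 100% = vehicle without doxorubicin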); conditions: H69AR viability with doxorubicin, CellTiter-Glo luminescence; at 10 µM; stronger effect = higher value
[9] = growth suppression of beta-catenin knockout HCT116, pilot screen, human colon tumor cells (AID 823;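 active = cell viability at or below a set limit in both duplicate runs, the limit being the all-compound median minus 4 SD, cut at about 23% in these data, passing the limit was not always enough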;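 also: 0% = wells killed by 20 µM Hyamine and 100% = untreated DMSO cell wells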); conditions: CellTiter-Glo, 60 h, at 10 µM, stronger effect = lower value
[10] = growth suppression of PTEN-deleted HCT116, pilot screen, cell-based, HCT116 clonal line, CellTiter-Glo (AID 824;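 active = viability at or below 27.92% in each of two runs, the all-compound median minus 4 SD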;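 also: 0% = 20 µM Hyamine control and 100% = vehicle cell control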); conditions: 60 h, at 10 µM, stronger effect = lower value
[11] = inhibitors of the yeast RAM network, pilot screen, dse1pr::URA3 reporter, 5-FOA selection (AID 869;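 active = inhibition over a set limit, the all-compound mean plus 3 SD, in both replicate runs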;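 also: 0% = DMSO wells with no growth and 100% = 10 µM 1-NA-PP1 with full growth; RAM network block rescues cells from 5-FOA so hits raise OD615 growth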); conditions: S. cerevisiae dse1pr::URA3 5-FOA growth, OD615, 2 d; at 10 µM; stronger effect = higher value; strain carries analog-sensitive mutant Cbk1 kinase
[12] = H69AR cells + 2 uM doxorubicin, measured here: viability with 2 uM doxorubicin, stronger effect = lower value
[13] = H69AR cells, compound alone cytotoxicity

| SMILES | viability [1] | viability [2] | differential viability (reversal) ([3]; H69AR cells + 2 uM doxorubicin) | viability [3, 12] [%] | viability [3, 13] [%] | inhibition [4] | inhibition [5] | growth inhibition [6] | growth inhibition [7] | viability increase [8] | viability [9] | viability [10] | inhibition [11] |
| --- | --- | --- | --- | --- | --- | --- | --- | --- | --- | --- | --- | --- | --- |
| CC(=O)Nc1ccccc1OCC(=O)c1cc(C)n(Cc2cccs2)c1C | 92% (inactive) | 85.8% (inactive) | -4.4% (inactive) | 90.2 | 85.8 | -3.01% (inactive) | -3.45% (inactive) | – | – | – | – | – | – |
| Fc1ccc(C(c2ccc(F)cc2)N2CCN(C/C=C/c3ccccc3)CC2)cc1 | 89% (inactive) | 76.7% (inactive) | -5.65% (inactive) | 82.3 | 76.7 | 3.38% (inactive) | -1.17% (inactive) | – | – | – | – | – | – |
| COc1cccc(-c2cc(C(=O)Nc3cc(C)n(Cc4ccc(Cl)cc4)n3)no2)c1 | 57.5% (inactive) | – | -6.4% (inactive) | 58.5 | 52.1 | -6.35% (inactive) | -7% (inactive) | – | – | – | – | – | – |
| C(=C\c1ccccc1)/CSc1nnc(-c2ccccn2)n1Cc1ccco1 | 84% (inactive) | 21.4% (active) | -46.8% (inactive) | 68.2 | 21.4 | -6.53% (inactive) | -0.16% (inactive) | – | – | – | – | – | – |
| CCN(CC)S(=O)(=O)c1ccc2[nH]cc(C(=O)NCCC3=CCCCC3)c(=O)c2c1 | 138% (inactive) | 3.36% (active) | -40.9% (inactive) | 44.3 | 3.36 | -6.4% (inactive) | -0.65% (inactive) | – | – | – | – | – | – |
| Cc1ccc(-c2cc(C(F)F)nc(NCC3CCCO3)n2)cc1 (centres undefined) | 86% (inactive) | 100% (inactive) | 6.21% (inactive) | 94.2 | 100 | 1.56% (inactive) | -5.25% (inactive) | -12.2% (inactive) | -9% (inactive) | 2.09% (inactive) | 66.4% (inactive) | 71.6% (inactive) | 1.38% (inactive) |
| CCc1nnc(NC(=O)c2ccc(S(=O)(=O)N(CC(C)C)CC(C)C)cc2)o1 | 77% (inactive) | 32.9% (active) | -28.4% (inactive) | 61.4 | 32.9 | 3.9% (inactive) | 0.66% (inactive) | – | – | – | – | – | – |
| C(=C\c1ccccc1)/CN1CCN(C(c2ccccc2)c2ccccc2)CC1 | 90% (inactive) | 71% (inactive) | -2.73% (inactive) | 73.7 | 71 | 1.43% (inactive) | -3% (inactive) | – | – | – | – | – | – |
| COC(=O)c1ccccc1NC(=O)Cn1c(-c2nonc2N)nc2ccccc21 | 70.5% (inactive) | 15.7% (active) | -10.4% (inactive) | 26.1 | 15.7 | 1.07% (inactive) | -4.84% (inactive) | – | – | – | – | – | – |
| CCC(=O)Oc1ccc(/C(CC)=C(\CC)c2ccc(OC(=O)CC)cc2)cc1 | 131% (inactive) | – | -40.5% (inactive) | 49.2 | 8.75 | -0.39% (inactive) | -4.67% (inactive) | – | – | – | – | – | – |

Reference: PubChem BioAssay
